Measured values from PubChem BioAssay (EPA / NIEHS).
Records with an inconclusive call do not appear. Activity calls are given as the source filed them. How the source made its calls, unless noted: active means hit-call score of the fitted dose curve at least 0.9, where 1 is the maximum; inconclusive means response in the unintended direction; inactive means score below 0.9.

What was measured:
[1] = TOX21_p53_BLA_p2_viability: Viability Assessment in the Tox21 HCT-116 p53 Agonism Beta-lactamase Assay, Phase 2 (AID 2283591);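 further: compound exposure lasted 16 h at 37 °C; actives lower the ATP signal meaning cytotoxicity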
Procedure, shortened: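 HCT-116 p53-bla cells (4000/well) rested 5 h at 37C, then received compounds in DMSO (217-fold dilution) for 16 h at 37C, 5% CO2. After the CCF4 read, CellTiter-Glo was added; ATP luminescence was read after 30 min at room temperature.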

[2] = biological target: Cellular tumor antigen p53 (Homo sapiens) (UniProt P04637); test: TOX21_p53_BLA_p2_ratio: Tox21 HCT-116 p53 Agonism Beta-lactamase Assay, Ratio, Phase 2 (AID 2283592)
Procedure, shortened: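 HCT116 cells carrying a p53-responsive beta-lactamase reporter were plated, incubated 5 h at 37C, then dosed with compounds in DMSO (217-fold dilution) for 16 h. CCF4-AM substrate was added for 2 h at room temperature; the 460/530 nm emission ratio gave gain-of-signal activity relative to DMSO.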

[3] = TOX21_p53_BLA_p3_viability: Viability Assessment in the Tox21 HCT-116 p53 Agonism Beta-lactamase Assay, Phase 3 (AID 2283593);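 further: cells exposed to compound for 16 h before reading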
Procedure, shortened: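 HCT-116 cells (4000/well) rested 5 h at 37C, then got DMSO compounds by pin tool (217-fold dilution) for 16 h at 37C, 5% CO2. After the bla read, CellTiter-Glo was added and luminescence read at 30 min, room temperature.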

[4] = biological target: Cellular tumor antigen p53 (Homo sapiens) (UniProt P04637); test: TOX21_p53_BLA_p3_ratio: Tox21 HCT-116 p53 Agonism Beta-lactamase Assay, Ratio, Phase 3 (AID 2283596)
Procedure, shortened: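 HCT116 p53-bla cells (4000/well) given compound in DMSO (217-fold dilution) after 5 h, incubated 16 h at 37C. CCF4-AM substrate 2 h at room temperature; 460/530 nm emission ratio, gain fitted against DMSO.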

[5] = TOX21_p53_BLA_p4_viability: Viability Assessment in the Tox21 HCT-116 p53 Agonism Beta-lactamase Assay, Phase 4 (AID 2283597);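 further: hits lower the luminescence signal meaning cytotoxicity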
Procedure, shortened: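 HCT116 p53-bla cells (4000/well) rested 5 h at 37C, then received compounds in DMSO (217-fold dilution) for 16 h at 37C, 5% CO2. CellTiter-Glo was added after the CCF4-AM read, and luminescence was read after 30 min at room temperature.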

[6] = biological target: Cellular tumor antigen p53 (Homo sapiens) (UniProt P04637); test: TOX21_p53_BLA_p5_ratio: Tox21 HCT-116 p53 Agonism Beta-lactamase Assay, Ratio, Phase 5 (AID 2283599)
Procedure, shortened: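 HCT-116 cells carrying a p53-inducible beta-lactamase reporter were seeded at 4000 cells/well and dosed after 5 h with compound in DMSO (217-fold dilution). After 16 h at 37C, CCF4-AM substrate was added for 2 h, and the 460/530 nm emission ratio was scored as gain-of-signal versus DMSO.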

[7] = TOX21_p53_BLA_p5_viability: Viability Assessment in the Tox21 HCT-116 p53 Agonism Beta-lactamase Assay, Phase 5 (AID 2283600)
Procedure, shortened: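 Cells were plated at 4000/well, rested 5 h at 37C, then given compounds in DMSO (217-fold dilution) for 16 h at 37C, 5% CO2. Following the CCF4-AM beta-lactamase read, CellTiter-Glo was added and luminescence was read after 30 min at room temperature.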

[8] = biological target: Cellular tumor antigen p53 (Homo sapiens) (UniProt P04637); test: TOX21_p53_BLA_p4_ratio: Tox21 HCT-116 p53 Agonism Beta-lactamase Assay, Ratio, Phase 4 (AID 2283601)
Procedure, shortened: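 HCT116 cells carrying an inducible beta-lactamase reporter were plated at 4000 cells/well, rested 5 h, then exposed to compounds in DMSO (217-fold dilution) for 16 h at 37C. CCF4-AM substrate was loaded 2 h at room temperature; 460/530 nm emission ratio scored gain-of-signal versus DMSO.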

[9] = test system: Brachyury (BRA) Protein Expression, Deisenroth Lab, TBXT (gene 6862); test: CCTE_Deisenroth_DEVTOX-GLR_legacy_Bra: (Legacy) CCTE's DevTox GLR-Endo Assay Evaluation of Brachyury (BRA) Protein Expression, Deisenroth Lab (AID 2284329; active means hit-call score of the fitted dose curve at least 0.9, where 1 is the maximum; inactive means score below 0.9)
Procedure, shortened: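 RUES2-GLR human pluripotent cells differentiated 48 h with two 24-h-interval chemical exposures (1 nM - 200 uM, 10 points); fixed, nuclear-stained, imaged. Bra+ cell percentage (intensity 5x BMAD above pluripotent control median) fitted relative to 0.2% DMSO.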

[10] = CCTE_Deisenroth_DEVTOX-GLR_legacy_CellCount: (Legacy) Viability Assessment in CCTE's DevTox GLR-Endo Assay, Deisenroth Lab (AID 2284331; active means hit-call score of the fitted dose curve at least 0.9, where 1 is the maximum; inactive means score below 0.9); settings: actives raise or lower the signal
Procedure, shortened: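 Nuclei count by fluorescence high-content imaging (5 fields/well) after 48 h differentiation of RUES2-GLR cells. Two exposures, 24 h apart; 1 nM - 200 uM series; n=4. Bidirectional fit vs DMSO.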

[11] = test system: SRY-box transcription factor 17 (SOX17) Protein Expression, Deisenroth Lab, SOX17 (gene 64321); test: CCTE_Deisenroth_DEVTOX-GLR_legacy_Sox17: (Legacy) CCTE's DevTox GLR-Endo Assay Evaluation of SRY-box transcription factor 17 (SOX17) Protein Expression, Deisenroth Lab (AID 2284341; active means hit-call score of the fitted dose curve at least 0.9, where 1 is the maximum; inactive means score below 0.9); settings: actives raise or lower the signal
Procedure, shortened: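 RUES2-GLR human pluripotent cells, seeded 24 h, then differentiated 48 h in defined media with two chemical exposures 24 h apart (1 nM - 200 uM, 10 points). Sox17+ fraction from high-content fluorescence imaging; bidirectional fit versus 0.2% DMSO.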

[12] = test system: SRY-box transcription factor 2 (SOX2) Protein Expression, Deisenroth Lab, SOX2 (gene 6657); test: CCTE_Deisenroth_DEVTOX-GLR_legacy_Sox2: (Legacy) CCTE's DevTox GLR-Endo Assay Evaluation of SRY-box transcription factor 2 (SOX2) Protein Expression, Deisenroth Lab (AID 2284346; active means hit-call score of the fitted dose curve at least 0.9, where 1 is the maximum; inactive means score below 0.9)
Procedure, shortened: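 RUES2-GLR human pluripotent cells seeded 24 h, then differentiated 48 h in defined media with two chemical doses 24 h apart (10-point, 1 nM–200 uM). Fixed, nuclear-stained, imaged; % Sox2+ cells (>5x BMAD over endoderm control median), DMSO-subtracted, fitted upward.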

[13] = test system: SRY-box transcription factor 2 (SOX2) Protein Expression, Deisenroth Lab, SOX2 (gene 6657); test: CCTE_Deisenroth_DEVTOX-GLR_Endo_SOX2: CCTE's DevTox GLR-Endo Assay Evaluation of SRY-box transcription factor 2 (SOX2) Protein Expression, Deisenroth Lab (AID 2284412)
Procedure, shortened: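 RUES2-GLR human pluripotent cells were seeded 24 h, then differentiated 48 h with two chemical exposures 24 h apart. Cells were fixed, nuclei stained and imaged by high-content microscopy. Endpoint is %SOX2+ cells over cell count, minus 0.2% DMSO control; 10-point series 1 nM–200 uM.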

[14] = test system: SRY-box transcription factor 17 (SOX17) Protein Expression, Deisenroth Lab, SOX17 (gene 64321); test: CCTE_Deisenroth_DEVTOX-GLR_Endo_SOX17: CCTE's DevTox GLR-Endo Assay Evaluation of SRY-box transcription factor 17 (SOX17) Protein Expression, Deisenroth Lab (AID 2284413; active means hit-call score of the fitted dose curve at least 0.9, where 1 is the maximum; inactive means score below 0.9)
Procedure, shortened: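 Endpoint: % change in SOX17+ fraction (SOX17+ cells / cell count) vs 0.2% DMSO solvent control. RUES2-GLR reporter cells, 48 h endoderm differentiation, two doses at 24 h intervals, high-content fluorescence imaging, 5 fields/well.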

[15] = test system: Brachyury (BRA) Protein Expression, TBXT (gene 6862); test: CCTE_Deisenroth_DEVTOX-GLR_Endo_BRA: CCTE's DevTox GLR-Endo Assay Evaluation of Brachyury (BRA) Protein Expression, Deisenroth Lab (AID 2284417; active means hit-call score of the fitted dose curve at least 0.9, where 1 is the maximum; inactive means score below 0.9)
Procedure, shortened: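 RUES2-GLR human pluripotent cells, seeded 24 h, then differentiated 48 h in defined media with two chemical exposures 24 h apart (10-point series, 1 nM - 200 uM). Fixed, nuclear-stained, imaged; endpoint is percent BRA+ cells minus 0.2% DMSO control.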

[16] = CCTE_Deisenroth_DEVTOX-GLR_Endo_CellCount: Viability Assessment in CCTE's DevTox GLR-Endo Assay, Deisenroth Lab (AID 2284420; active means hit-call score of the fitted dose curve at least 0.9, where 1 is the maximum; inactive means score below 0.9)
Procedure, shortened: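 RUES2-GLR human pluripotent cells seeded 24 h, then differentiated 48 h with two chemical exposures at 24 h intervals (10-point, 1 nM - 200 uM). Fixed, nuclear-stained, imaged; nuclei counts give % change in cell count versus 0.2% DMSO.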

[17] = test system: SRY-box transcription factor 2 (SOX2) Protein Expression, Deisenroth Lab, SOX2 (gene 6657); test: CCTE_Deisenroth_DEVTOX-GLR_Pluri_SOX2: CCTE's DevTox GLR-Pluri Assay Evaluation of SRY-box transcription factor 2 (SOX2) Protein Expression, Deisenroth Lab (AID 2284428; active means hit-call score of the fitted dose curve at least 0.9, where 1 is the maximum; inactive means score below 0.9)
Procedure, shortened: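 Human pluripotent RUES2-GLR cells were seeded 24 h, then differentiated 48 h in defined media with two chemical doses at 24-h intervals (10-point, 1 nM–200 uM). Nuclear-stained cells were imaged; SOX2+ cells/cell count gave percent change versus 0.2% DMSO control.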

[18] = test system: Brachyury (BRA) Protein Expression, Deisenroth Lab, TBXT (gene 6862); test: CCTE_Deisenroth_DEVTOX-GLR_Pluri_BRA: CCTE's DevTox GLR-Pluri Assay Evaluation of Brachyury (BRA) Protein Expression, Deisenroth Lab (AID 2284429)
Procedure, shortened: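 Human pluripotent RUES2-GLR cells, seeded 24 h, were differentiated 48 h in defined media with two chemical doses at 24-h intervals (10-point, 1 nM - 200 uM). Readout: percent BRA+ cells by fluorescent reporter imaging, minus 0.2% DMSO control.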

[19] = CCTE_Deisenroth_DEVTOX-GLR_Pluri_CellCount: Viability Assessment in CCTE's DevTox GLR-Pluri Assay Evaluation of Total Cell Counts, Deisenroth Lab (AID 2284430; active means hit-call score of the fitted dose curve at least 0.9, where 1 is the maximum; inactive means score below 0.9)
Procedure, shortened: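 RUES2-GLR human pluripotent cells, seeded 24 h, then differentiated 48 h with two chemical exposures 24 h apart; 10-point series 1 nM - 200 uM. Fixed, nuclear-stained, imaged (5 fields/well); nuclei count as % change vs 0.2% DMSO.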

[20] = biological target: Thyroid hormone receptor alpha (Rattus norvegicus) + Thyroid hormone receptor beta (Rattus norvegicus) (UniProt P18113+P63059); test: TOX21_TR_LUC_GH3_Antagonist_Followup: Tox21 GH3 Thyroid Hormone Receptor Antagonism Luciferase Follow-Up Assay (AID 2283942)
Procedure, shortened: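 Rat pituitary GH3 cells with a TRα/TRβ-driven luciferase reporter, 5 h attachment, then 15 concentrations (92 uM to 5nM final) plus 1.0 nM T3 agonist, 24 h at 37C/5% CO2. ONE-Glo luminescence; signal change fitted against DMSO baseline.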

THRB (gene 7068) = THRB (gene 7068) (UniProt P10828); test: TOX21_TRB_BLA_Antagonist_Followup_ratio: Tox21 Thyroid Hormone Receptor beta Antagonism Beta-lactamase (BLA) Follow-Up Assay, Ratio (AID 2283958)
Procedure, shortened: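 HEK293T TRb-bla (GAL4 DBD + hTRβ LBD), 2% cs-FBS phenol red-free DMEM, 5 h attach; cpds 11-pt triplicate, 18 h 37C; CCF4-AM 2 h RT; 460/530 ratio vs DMSO; CellTiter-Glo viability same wells.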

[21] = TOX21_TRB_BLA_Antagonist_Followup_viability: Viability Assessment in the Tox21 Thyroid Hormone Receptor beta Antagonism Beta-lactamase (BLA) Follow-Up Assay (AID 2283961)
Procedure, shortened: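 HEK293T cells stably expressing GAL4-DBD/human TRβ-LBD with UAS-bla reporter, 3,000 cells/well in phenol red-free DMEM, 2% charcoal-stripped FBS. Compounds at 11 concentrations in triplicate, 18 h at 37C/5% CO2; viability by CellTiter-Glo luminescence after 30 min at room temperature.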

[22] = biological target: Retinoic acid receptor RXR-alpha (Homo sapiens) (UniProt P19793); test: TOX21_TR_RXR_BLA_Antagonist_Followup_ratio: Tox21 Thyroid Hormone Receptor beta Retinoid X Receptor alpha (RXRa) Antagonism Beta-lactamase (BLA) Follow-Up Assay, Ratio (AID 2283972)
Procedure, shortened: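 RXRa-UAS-bla HEK293T cells in phenol red-free DMEM with 2% charcoal-stripped FBS; compounds at 11 concentrations in triplicate, 16 h at 37C. LiveBLAzer FRET-B/CCF4-AM substrate 2 h at room temperature; read as 460:530 nm ratio versus DMSO.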

Measured: AC50

Chain of Cellular tumor antigen p53 (Homo sapiens) (P04637 whole entry, looked up): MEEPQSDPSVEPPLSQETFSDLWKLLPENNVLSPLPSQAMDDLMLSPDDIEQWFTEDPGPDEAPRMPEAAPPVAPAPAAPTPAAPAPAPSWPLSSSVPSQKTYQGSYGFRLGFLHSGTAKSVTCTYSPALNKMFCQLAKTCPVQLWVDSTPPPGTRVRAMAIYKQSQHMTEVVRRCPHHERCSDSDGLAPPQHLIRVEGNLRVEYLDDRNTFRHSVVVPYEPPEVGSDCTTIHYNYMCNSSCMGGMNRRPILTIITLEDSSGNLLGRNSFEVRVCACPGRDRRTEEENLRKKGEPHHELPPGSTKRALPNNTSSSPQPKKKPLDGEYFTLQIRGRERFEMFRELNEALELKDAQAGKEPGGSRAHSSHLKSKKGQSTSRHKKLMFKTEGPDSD
Chain of THRB (gene 7068) (P10828 whole entry, looked up, the tested form may be a part): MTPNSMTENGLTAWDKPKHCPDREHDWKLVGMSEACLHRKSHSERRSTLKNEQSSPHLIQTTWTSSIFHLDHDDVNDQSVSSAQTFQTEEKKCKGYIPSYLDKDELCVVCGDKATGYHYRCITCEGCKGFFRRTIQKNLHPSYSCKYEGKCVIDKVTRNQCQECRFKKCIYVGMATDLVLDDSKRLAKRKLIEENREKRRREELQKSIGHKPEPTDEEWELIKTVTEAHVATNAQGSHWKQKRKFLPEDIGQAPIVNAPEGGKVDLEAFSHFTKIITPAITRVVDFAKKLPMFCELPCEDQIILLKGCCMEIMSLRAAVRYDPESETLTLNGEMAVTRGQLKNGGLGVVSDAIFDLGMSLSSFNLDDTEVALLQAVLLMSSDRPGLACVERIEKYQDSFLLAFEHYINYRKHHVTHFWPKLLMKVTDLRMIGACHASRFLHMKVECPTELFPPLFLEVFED
Chain of Retinoic acid receptor RXR-alpha (Homo sapiens) (P19793 whole entry, looked up): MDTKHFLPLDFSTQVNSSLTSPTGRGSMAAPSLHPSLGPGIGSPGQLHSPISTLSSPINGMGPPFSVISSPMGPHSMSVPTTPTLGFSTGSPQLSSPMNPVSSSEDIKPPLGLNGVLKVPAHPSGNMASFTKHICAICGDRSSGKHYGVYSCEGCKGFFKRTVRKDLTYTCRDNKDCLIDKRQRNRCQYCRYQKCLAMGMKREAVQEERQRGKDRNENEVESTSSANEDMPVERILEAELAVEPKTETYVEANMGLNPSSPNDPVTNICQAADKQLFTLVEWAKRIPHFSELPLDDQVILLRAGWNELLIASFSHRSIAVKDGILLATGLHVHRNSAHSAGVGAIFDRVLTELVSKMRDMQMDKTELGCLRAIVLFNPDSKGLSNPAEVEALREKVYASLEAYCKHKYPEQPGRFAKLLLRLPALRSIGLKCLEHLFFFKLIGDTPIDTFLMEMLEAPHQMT

Cc1nc(Nc2ncc(C(=O)Nc3c(C)cccc3Cl)s2)cc(N2CCN(CCO)CC2)n1
active: [2] 26.8 µM | [3] 33.4 µM | [4] 36.5 µM | [5] 35.5 µM | [6] 32.7 µM | [8] 22.8 µM | [9] 3.19 µM | [10] 0.0582 µM | [11] 0.811 µM | [12] 151 µM | [13] 3.15 µM | [14] 0.633 µM | [15] 21.7 µM | [16] 0.0574 µM | [17] 0.621 µM | [18] 0.0529 µM | [19] 0.0132 µM
inactive: [1] | [7]

Oc1c(I)cc(I)c2cccnc12
active: [1] 10.6 µM | [3] 9.75 µM | [5] 23 µM
inactive: [2] | [4] | [6] | [7] | [8] | [20] | THRB (gene 7068) | [21] | [22]
